Measurements published in the supplement of paper PMC6555819.

Experiments:
Experiment in all cases: PBM binding z-score (relative to random genomic background probes); higher = stronger binding; sequences stand for … in GC…GCGATTGACAGCGTAGAATGAAGG
[1] = test system: FXR:RXRa (NR concentration 270 nM, RXRa partner concentration 90 nM)
Outline: (§1)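 Binding z-scores were set against random background probes. The data came from custom Agilent 4×180K protein-binding microarrays carrying double-stranded probes with 34-nt variable regions, incubated 1 h with ligand-free nuclear receptor dimers. Partner-specific antibodies detected binding, and scanned fluorescence was regression-normalized.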

[2] = test system: LXRa:RXRa (NR concentration 270 nM, RXRa partner concentration 90 nM)
Outline: as §1

[3] = test system: LXRa homodimer (NR concentration 270 nM)
Outline: as §1

[4] = test system: LXRb:RXRa (NR concentration 270 nM, RXRa partner concentration 90 nM)
Outline: as §1

[5] = test system: LXRb homodimer (NR concentration 270 nM)
Outline: as §1

[6] = test system: PPARa:RXRa (NR concentration 270 nM, RXRa partner concentration 90 nM)
Outline: as §1

[7] = test system: PPARg:RXRa (NR concentration 180 nM, RXRa partner concentration 90 nM)
Outline: as §1

[8] = test system: PPARg:RXRa 270nM:90nM, anti-RXR (NR concentration 270 nM, RXRa partner concentration 90 nM)
Outline: as §1

[9] = test system: PPARg:RXRa 30nM:10nM, anti-RXR (NR concentration 30 nM, RXRa partner concentration 10 nM)
Outline: as §1

[10] = test system: PPARg:RXRa 90nM:30nM, anti-RXR (NR concentration 90 nM, RXRa partner concentration 30 nM)
Outline: as §1

[11] = test system: PPARg:RXRa DBDmut IVT, anti-RXR (DBD mutation: RXRa K156A/R161A, NR concentration 270 nM, RXRa partner concentration 90 nM)
Outline: as §1

[12] = test system: PPARg:RXRa IVT, anti-PPARg (NR concentration 270 nM, RXRa partner concentration 90 nM)
Outline: as §1

[13] = test system: PPARg DBDmut:RXRa IVT, anti-PPARg (DBD mutation: PPARg1 K132A/R137A, NR concentration 270 nM, RXRa partner concentration 90 nM)
Outline: as §1

[14] = test system: PPARg DBDmut IVT, anti-PPARg (DBD mutation: PPARg1 K132A/R137A, NR concentration 270 nM)
Outline: as §1

[15] = test system: PPARg homodimer (NR concentration 180 nM)
Outline: as §1

[16] = test system: PXR:RXRa (NR concentration 270 nM, RXRa partner concentration 90 nM)
Outline: as §1

[17] = test system: PXR homodimer (NR concentration 270 nM)
Outline: as §1

[18] = test system: RARa:RXR (NR concentration 270 nM, RXRa partner concentration 90 nM)
Outline: as §1

[19] = test system: RARa homodimer (NR concentration 270 nM)
Outline: as §1

[20] = test system: RARb:RXRa (NR concentration 270 nM, RXRa partner concentration 90 nM)
Outline: as §1

Sequence	PBM binding z-score [1]	PBM binding z-score [2]	PBM binding z-score [3]	PBM binding z-score [4]	PBM binding z-score [5]	PBM binding z-score [6]	PBM binding z-score [7]	PBM binding z-score [8]	PBM binding z-score [9]	PBM binding z-score [10]	PBM binding z-score [11]	PBM binding z-score [12]	PBM binding z-score [13]	PBM binding z-score [14]	PBM binding z-score [15]	PBM binding z-score [16]	PBM binding z-score [17]	PBM binding z-score [18]	PBM binding z-score [19]	PBM binding z-score [20]
TAGCCTAGGTTAGATCGGGCCAGTATACGCTATA	0.436	-0.519	-0.629	-0.408	-0.862	-0.226	0.102	-0.562	-0.333	-0.187	-0.639	0.069	-0.497	-0.751	-0.958	-0.294	-0.619	0.00533	-0.589	0.0949
CGTCCAAGGTCATAGGAGGACAGTGAAGACAGAT	7.15	6.2	1.35	4.45	0.52	5.39	4.71	4.97	1.81	3.56	2.87	3.57	0.568	0.524	3.01	5.67	1.55	4.89	1.62	4.98
AGAGTGAGGTTATTAAGATCAGGGAATTGCGGTC	1.77	1.58	0.813	1.94	0.987	2.46	0.616	1.31	0.245	1.12	0.817	0.889	0.661	0.468	2.05	1.43	1.67	1.5	1.44	1.7
CACACAGGGTCAGCTAGGCCAGAGTAGGGACGGC	4.77	2.64	-0.0558	2.18	0.152	4.32	3.21	2.62	0.502	1.62	0.553	2.09	0.463	0.562	2.14	2.06	0.13	3.32	0.53	4.09
TCTCGGAGGACCCGAAAGGTCAGAGCTCGACATC	2.35	2.99	1.17	2.77	-0.541	3.34	0.565	2.23	2.07	2.11	1.1	0.853	-0.22	-0.929	1.7	3.45	-0.23	4.13	0.185	3.68
TCTGCTCGGTCAACGATGGTCAGCTAATCTGCTA	0.568	0.372	-0.251	-0.449	-0.425	0.275	-0.279	0.898	1.25	1.09	1.1	1.1	-0.37	-0.828	-0.45	-0.246	-1.09	-0.0627	-0.906	2.59
CCTTACGGGTCACTAGGTTATAGCACGACGAGCG	4.41	3.03	0.136	2.64	-0.31	5.02	6.65	5.97	3.03	4.94	4.54	5.69	1.5	0.896	2.59	2.84	-0.213	3.7	0.907	3.7
GCTCGGAGGACCAGGTCAGAGCTTTGTCCGTAGA	0.0133	-0.0636	-0.562	-0.241	-1.47	0.776	-0.725	-0.204	-1.11	-0.616	-0.0233	-0.0399	-1.45	-1.52	-0.553	0.343	-0.875	0.505	-0.985	1.35
AGTCAAAGTTCAGGACGAGGTAACGTGAAGCACG	4.49	3.69	1	1.68	-0.0491	3.33	4.84	4.84	2.04	4.12	-0.189	2.06	0.679	0.0315	1.48	2.72	0.947	2.65	1.04	4.51
TCATATAGGTAAAACGTGAAAGTCGGTGTGGTAA	0.91	0.644	0.37	0.856	0.255	2.09	2.92	4.34	4.63	4.71	6.04	2.88	0.79	1.01	1.25	0.221	0.241	0.571	1.24	0.406
TCATATGGGTAAATGCTAGGTGAAAGTCCGATCT	0.03	0.212	0.0774	0.31	-0.359	0.897	0.667	1.71	2.1	1.91	2.91	2.07	0.703	0.469	-0.0354	0.217	-0.0586	0.519	-0.166	0.208
CCGACTGGGGCAAAGGTTACCTTACTCAGTACGA	1.37	1.71	-0.345	1.98	-1.42	5.37	10.6	9.12	7.96	9.81	5	5.64	0.278	-0.11	1.61	2.22	-0.485	3.41	-0.487	2.19
CCTGCTAGGTCAATGGGCAGCTAAAGCAGCTCGC	1.94	1.62	-0.481	0.861	-0.588	2.59	2.02	3.18	0.64	2.19	3.7	3.4	-0.844	-1.02	0.228	0.352	-0.589	1.07	-0.679	3.6
ATCGAAAGGTCGACGAGGTGAGGATACACCGTTT	4.5	3.36	0.0188	2.44	0.655	4.27	3.09	3.46	1.36	2.36	0.8	2.39	0.388	0.42	1.72	2.77	0.496	3.52	0.262	3.98
